{"source": "PubChem BioAssay AID782", "about": "(Emory University Molecular Libraries Screening Center, 2007)", "note": "Hit rate of the full screen: of about 220,000 compounds, about 800 (0.36%) were called active.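 Rule for the calls: active = inhibition above about 30% (limit read from the data); inactive = the rest.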 The sample as a whole holds a higher share of actives than the screen did."}
{"target": "Eukaryotic translation initiation factor 4E (Mus musculus) + Eukaryotic translation initiation factor 4 gamma 1 (Homo sapiens) (UniProt P63073+Q04637)", "sequence (P63073 whole entry, looked up, the tested form may be a part)": "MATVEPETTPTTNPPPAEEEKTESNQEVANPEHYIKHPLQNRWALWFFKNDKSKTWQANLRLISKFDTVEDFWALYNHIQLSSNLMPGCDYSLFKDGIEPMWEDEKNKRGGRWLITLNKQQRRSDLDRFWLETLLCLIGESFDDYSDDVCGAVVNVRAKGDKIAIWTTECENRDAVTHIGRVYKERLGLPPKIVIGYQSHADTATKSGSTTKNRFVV", "sequence (Q04637 whole entry, looked up, the tested form may be a part)": "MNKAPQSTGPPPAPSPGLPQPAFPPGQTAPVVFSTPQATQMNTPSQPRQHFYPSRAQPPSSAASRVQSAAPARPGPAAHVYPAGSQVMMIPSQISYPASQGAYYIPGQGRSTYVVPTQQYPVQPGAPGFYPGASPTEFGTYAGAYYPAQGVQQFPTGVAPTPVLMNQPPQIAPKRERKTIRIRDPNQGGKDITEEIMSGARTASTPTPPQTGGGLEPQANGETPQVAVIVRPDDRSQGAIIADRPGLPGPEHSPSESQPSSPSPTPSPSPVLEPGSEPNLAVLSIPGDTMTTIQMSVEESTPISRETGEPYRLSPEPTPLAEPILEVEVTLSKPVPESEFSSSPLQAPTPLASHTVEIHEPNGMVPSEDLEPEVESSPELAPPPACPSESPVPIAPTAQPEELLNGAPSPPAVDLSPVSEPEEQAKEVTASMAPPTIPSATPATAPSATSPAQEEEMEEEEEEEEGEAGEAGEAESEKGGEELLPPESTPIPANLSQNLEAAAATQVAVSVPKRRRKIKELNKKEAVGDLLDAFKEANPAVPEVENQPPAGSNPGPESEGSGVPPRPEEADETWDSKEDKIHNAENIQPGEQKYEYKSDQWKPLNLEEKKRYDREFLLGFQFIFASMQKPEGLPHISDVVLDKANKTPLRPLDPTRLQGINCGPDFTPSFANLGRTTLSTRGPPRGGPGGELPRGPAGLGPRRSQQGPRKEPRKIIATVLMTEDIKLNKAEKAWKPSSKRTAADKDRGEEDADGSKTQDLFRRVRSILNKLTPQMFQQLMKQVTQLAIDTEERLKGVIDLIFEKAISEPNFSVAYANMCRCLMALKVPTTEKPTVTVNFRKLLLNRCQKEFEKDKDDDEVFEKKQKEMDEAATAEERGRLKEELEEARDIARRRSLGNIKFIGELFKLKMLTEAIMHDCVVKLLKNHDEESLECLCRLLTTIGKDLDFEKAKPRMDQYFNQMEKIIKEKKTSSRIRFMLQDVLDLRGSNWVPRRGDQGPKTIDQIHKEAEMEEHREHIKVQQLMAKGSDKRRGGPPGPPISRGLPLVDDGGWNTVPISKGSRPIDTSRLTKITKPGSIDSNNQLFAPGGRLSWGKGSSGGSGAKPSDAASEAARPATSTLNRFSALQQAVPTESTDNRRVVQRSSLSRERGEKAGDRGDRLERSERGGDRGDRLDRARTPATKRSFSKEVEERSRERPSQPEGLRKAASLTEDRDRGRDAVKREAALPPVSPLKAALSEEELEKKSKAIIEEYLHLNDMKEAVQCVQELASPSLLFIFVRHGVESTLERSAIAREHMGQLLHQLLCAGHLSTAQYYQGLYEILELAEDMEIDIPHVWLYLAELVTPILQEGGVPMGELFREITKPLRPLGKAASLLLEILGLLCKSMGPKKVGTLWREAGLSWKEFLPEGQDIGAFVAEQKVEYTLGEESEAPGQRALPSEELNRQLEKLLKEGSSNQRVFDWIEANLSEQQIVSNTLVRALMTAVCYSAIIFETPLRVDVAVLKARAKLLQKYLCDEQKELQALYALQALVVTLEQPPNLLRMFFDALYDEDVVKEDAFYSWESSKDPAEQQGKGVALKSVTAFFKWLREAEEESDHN", "assay": "eIF4E–eIF4G protein interaction inhibitors, primary screen, biochemical, uHTS, TR-FRET, eIF4GI fragment (AID 782);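 note: 0% = full FRET control wells and 100% = background wells lacking eIF4GI fragment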", "conditions": "TR-FRET eIF4E-eIF4GI(517-606) binding, 2 h; at 21.7 µM; stronger effect = higher value"}
{"compound": "Cc1nn(CC(=O)N/N=C/c2ccc(F)cc2)c(C)c1[N+](=O)[O-]", "inhibition": "10.1% (inactive)"}
{"compound": "O=C1C(Cc2ccc(O)cc2)NC(=S)N1Cc1ccccc1", "note": "(stereo not given)", "inhibition": "4.64% (inactive)"}
{"compound": "Cc1cc(C)nc(Nc2n[nH]c(-c3ccccc3N)n2)n1", "inhibition": "4.42% (inactive)"}
{"compound": "CC(C)(C)c1ccc(/C=C2\\SC(=O)N=C2N)cc1", "inhibition": "2.64% (inactive)"}
{"compound": "C=C1C2C[C@H](O)C(C)(C)[C@@]2(O)[C@H](O)C[C@]23C[C@@](C)(O)[C@H](CC[C@H]12)[C@H]3O", "note": "(stereo not given in full)", "inhibition": "-4.67% (inactive)"}
{"compound": "CCNC(=S)N1CCN(CCN=CC2=C(O)CC(C)(C)CC2=O)CC1", "inhibition": "2.72% (inactive)"}
{"compound": "CCn1c(=O)c([N+](=O)[O-])c(NCc2ccc3c(c2)OCO3)c2ccccc21", "inhibition": "-2.34% (inactive)"}
{"compound": "Cc1cc(C)n(-c2nnc(N3CCN(c4ccccc4)CC3)nn2)n1", "inhibition": "1.58% (inactive)"}
{"compound": "COC(=O)Nc1ncc(CN2CCCCC2)s1", "inhibition": "1.52% (inactive)"}
{"compound": "N/C(=N\\S(=O)(=O)c1ccc(Cl)cc1)N1CCOCC1", "inhibition": "-0.17% (inactive)"}
{"compound": "CCCCn1c(O)c(N=NC(=O)Cn2c(C(F)(F)F)nc3ccccc32)c2ccccc21", "inhibition": "16% (inactive)"}
{"compound": "O=[N+]([O-])C(=c1ccc2c(c1)N1C3=C(CCCC3)CC3CCCCC31N=2)[N+](=O)[O-]", "note": "(stereo not given)", "inhibition": "34.6% (active)"}
{"compound": "COC(=O)Cc1csc(/N=C/c2c(O)n(-c3cccc(C(F)(F)F)c3)c(=O)c3ccccc23)n1", "inhibition": "1.31% (inactive)"}
{"compound": "COc1ccc(/C=C/C(=O)Nc2ccc(C)cc2)cc1S(=O)(=O)N1CCOCC1", "inhibition": "-7.24% (inactive)"}
{"compound": "COc1ccc(NC(=O)c2oc3ccc(S(=O)(=O)N4CCOCC4)cc3c2C)cc1", "inhibition": "-0.4% (inactive)"}
{"compound": "O=C(Cn1cnc2c(cnn2-c2ccccc2)c1=O)NCc1ccccc1", "inhibition": "-7.03% (inactive)"}
{"compound": "CCC(C)(C)NC(=O)/C=C/c1cc(OC)c(OC)c(S(=O)(=O)N2CCc3ccccc32)c1", "inhibition": "-2.6% (inactive)"}
{"compound": "Cc1ccc(S(=O)(=O)N2CCN(S(=O)(=O)N3CCOCC3)CC2)cc1", "inhibition": "0.52% (inactive)"}
{"compound": "O=C(NNC(=S)NC(=O)c1cn(-c2ccccc2)nc1-c1ccccc1)c1ccncc1", "inhibition": "0.17% (inactive)"}
{"compound": "CC(C)=C(NC(=O)c1ccccc1)C(=O)N/N=C(\\C)c1ccccc1O", "inhibition": "2.96% (inactive)"}
{"compound": "CC1(C)C(c2cccs2)=[N+]([O-])C2(CCCCC2=O)N1O", "note": "(stereo not given)", "inhibition": "-4.23% (inactive)"}
{"compound": "Cc1ccc(S(=O)(=O)NC(=O)N2CCCN(Cc3ccc(F)cc3)CC2)cc1", "inhibition": "0.62% (inactive)"}
{"compound": "COc1ccc(NC(=S)NC2CCS(=O)(=O)C2)cc1", "note": "(stereo not given)", "inhibition": "49.7% (active)"}
{"compound": "CCOC(=O)c1c(N)sc2c1CCCC2=O", "inhibition": "-0.22% (inactive)"}
{"compound": "Cc1cc(C)c2c(c1)cc(C)c1nnc(SCC(=O)Nc3cc(C)on3)n12", "inhibition": "0.38% (inactive)"}
{"compound": "N/C(=N\\S(=O)(=O)c1cc(C(F)(F)F)cc(C(F)(F)F)c1)c1cccs1", "inhibition": "0.14% (inactive)"}
{"compound": "CC(C)(C)CN1C(=O)C(=O)NC[C@H]1Cc1cccc2ccccc12", "inhibition": "3.22% (inactive)"}
{"compound": "CC(C)(C)c1cc(C(=O)NN)n(Cc2ccc(Cl)cc2Cl)n1", "inhibition": "3.29% (inactive)"}
{"compound": "CCCCNC(=O)N1CCN(S(C)(=O)=O)CC1", "inhibition": "2.45% (inactive)"}
{"compound": "Cc1ccc(S(=O)(=O)NNC(=S)NC(C)(C)C)cc1", "inhibition": "2.84% (inactive)"}
{"compound": "O=C(COc1cccc2ccccc12)Nc1cc(S(=O)(=O)N2CCOCC2)ccc1N1CCOCC1", "inhibition": "-0.21% (inactive)"}
{"compound": "CC(Nc1nc(N2CCN(CCO)CC2)nc2ccccc12)c1ccccc1", "note": "(stereo not given)", "inhibition": "1.5% (inactive)"}
{"compound": "COC(=O)c1c(C)c(C)nc(N)c1C#N", "inhibition": "-1.17% (inactive)"}
{"compound": "CCn1c(SCC(=O)N/N=C/c2ccccc2OCC(=O)O)nnc1-c1ccc(C(C)(C)C)cc1", "inhibition": "-4.63% (inactive)"}
{"compound": "COc1ccc(-c2ccc(OC(=O)NC3CCS(=O)(=O)C3)cc2)cc1", "note": "(stereo not given)", "inhibition": "2.9% (inactive)"}
{"compound": "N#C/C(C(=O)N1CCOCC1)=C1/SC(Cc2ccc(F)cc2)C(=O)N1c1ccccc1", "note": "(stereo not given)", "inhibition": "2.54% (inactive)"}
{"compound": "CCc1cccc(C)c1NC(=S)N(CCCN1CCN(C)CC1)Cc1cccs1", "inhibition": "-3.86% (inactive)"}
{"compound": "Oc1c(C(c2ccccn2)N2CCOCC2)ccc2cccnc12", "note": "(stereo not given)", "inhibition": "5.26% (inactive)"}
{"compound": "COC(=O)c1cc(NC(=O)c2cc(C(C)(C)C)nn2Cc2cccc(C)c2)ccc1N1CCOCC1", "inhibition": "-1.37% (inactive)"}
{"compound": "O=C(Cc1cccs1)Nc1nnc(C2CC2)s1", "inhibition": "-4.66% (inactive)"}
{"compound": "CCC(C)(C)NC(=O)CN(C(=O)C(=O)Nc1ccc2c(c1)OCCO2)C(C)(C)CC", "inhibition": "1.1% (inactive)"}
{"compound": "CCOc1ccccc1/C=N/NC(=O)CNC(=O)COc1ccccc1", "inhibition": "0.46% (inactive)"}
{"compound": "CC(NC(=O)C(=O)NN=C1CCC(C(C)(C)C)CC1)c1ccccc1", "note": "(stereo not given)", "inhibition": "2.57% (inactive)"}
{"compound": "Cc1ccc(OS(=O)(=O)c2ccc(-c3csc(C)n3)s2)c(C)c1", "inhibition": "-1.07% (inactive)"}
{"compound": "CCCCOc1ccc(C(=O)NCC(=O)OCC(=O)N2CCN(S(=O)(=O)c3ccc(C)cc3C)CC2)cc1", "inhibition": "11.8% (inactive)"}
{"compound": "Cc1cc2cc(CNC(=O)c3ccc(S(=O)(=O)N4CCOCC4)cc3)ccc2[nH]1", "inhibition": "-23.9% (inactive)"}
{"compound": "CCOc1ccc(/C=N/NC(=O)CSc2ccccn2)cc1O", "inhibition": "-2.92% (inactive)"}
{"compound": "CCOc1ccc(-n2cnc3c(=O)[nH]c(N)nc32)cc1", "inhibition": "-1.7% (inactive)"}
{"compound": "O=S(=O)(c1ccc(Cl)cc1)N1CCCN(c2ccc(C(F)(F)F)cn2)CC1", "inhibition": "2.55% (inactive)"}
{"compound": "CC(C)CNc1ncnc2c1cnn2Cc1ccc(Cl)cc1", "inhibition": "-0.57% (inactive)"}
{"compound": "CN(C)CCCN(Cc1cc2cc3c(cc2[nH]c1=O)OCCO3)C(=O)NC1CCCCC1", "inhibition": "2.76% (inactive)"}
{"compound": "Fc1c(F)c(C(F)(F)F)c(F)c(F)c1N1CCN(c2ccc3nnc(C(F)(F)F)n3n2)CC1", "inhibition": "35.1% [fluorescence artefact?] (active)"}
{"compound": "COC(=O)/C=C(\\Oc1ccccc1)C1(O)CCCCC1", "inhibition": "3.79% (inactive)"}
{"compound": "Cc1ccc(C)c(SCc2nc3sc(C(=O)O)c(C)c3c(=O)[nH]2)c1", "inhibition": "-9.58% (inactive)"}
{"compound": "Cc1ccnc(NC(=O)CCCOc2ccccc2)c1", "inhibition": "3.5% (inactive)"}
{"compound": "CC(C)N(C(=O)c1ccc(-c2ccccc2F)cc1)C(C)C", "inhibition": "6.78% (inactive)"}
{"compound": "CC(Sc1nnnn1C)C(=O)NC(=O)NC1CCCCC1", "note": "(stereo not given)", "inhibition": "3.38% (inactive)"}
{"compound": "COc1ccc(OCC(O)CNCCNc2nccc(C(F)(F)F)n2)cc1", "note": "(stereo not given)", "inhibition": "-1.2% (inactive)"}
{"compound": "Cc1cc(C(=O)NNC(=S)NC(C)c2ccccc2)cs1", "note": "(stereo not given)", "inhibition": "-0.45% (inactive)"}
{"compound": "CC1CC1C(=O)OCC(=O)c1c(N)n(C)c(=O)n(C)c1=O", "note": "(stereo not given)", "inhibition": "1.81% (inactive)"}
{"compound": "COc1ccc(N2CCN(C(=O)/C(C#N)=C/c3ccccc3)CC2)cc1", "inhibition": "1.4% (inactive)"}
{"compound": "O=S(=O)(NCCOc1cccc2cccnc12)c1ccc(F)cc1", "inhibition": "-10.8% (inactive)"}
{"compound": "O=C(Nc1ccccc1C(F)(F)F)N1CCCC1c1cccnc1", "note": "(stereo not given)", "inhibition": "0.48% (inactive)"}
{"compound": "C/C(=N\\NC(=S)Nc1ccc(C)cc1)c1cc2ccccc2o1", "inhibition": "-0.73% (inactive)"}
{"compound": "COc1ccc(N2CCN(C(=S)Nc3ccc(S(N)(=O)=O)cc3)CC2)cc1", "inhibition": "2.56% (inactive)"}
{"compound": "CCc1ccc(NC(=O)CC2C(=O)NCCN2C(=S)Nc2ccccc2)cc1", "note": "(stereo not given)", "inhibition": "2.38% (inactive)"}
{"compound": "Cc1cc(C(=O)N/N=C/c2ccccc2[N+](=O)[O-])c(C)o1", "inhibition": "2.6% (inactive)"}
{"compound": "C=CCn1c(-c2ccc3[nH]c(C)c(C)c3c2)n[nH]c1=S", "inhibition": "31.9% (active)"}
{"compound": "O=C(/C=C\\c1ccc2c(c1)OCO2)NC1(C(=O)Nc2ccc3c(c2)OCCO3)CCCCC1", "inhibition": "3.6% (inactive)"}
{"compound": "CC(=O)Nc1ccc(S(=O)(=O)N(C)c2ccc(OCC(=O)OCC(=O)N3CCCCC3)cc2)cc1", "inhibition": "-2.79% (inactive)"}
{"compound": "CCOC(=O)N1CCC(=NNC(N)=O)CC1", "inhibition": "2.99% (inactive)"}
{"compound": "Cc1ccc(C(=O)NC(=S)Nc2ccccc2C)cc1", "inhibition": "-1.48% (inactive)"}
{"compound": "CCCn1nc2cc(C(=O)NCc3ccccc3)ccc2c1OCC", "inhibition": "5.83% (inactive)"}
{"compound": "Cc1ccc(-c2nc(SCC(=O)Nc3ccccc3OC(F)F)c3c(C)c(C(=O)O)sc3n2)cc1", "inhibition": "34.5% (active)"}
{"compound": "Cc1ccc(N2C(=O)c3ccccc3C2(O)c2ncc[nH]2)cc1", "note": "(stereo not given)", "inhibition": "55.4% (active)"}
{"compound": "COc1ccc(-c2nn(-c3ccccc3)cc2/C=C\\C(=O)N2CCOCC2)cc1[N+](=O)[O-]", "inhibition": "1.3% (inactive)"}
{"compound": "CCOc1cc(C(=O)OCC(=O)Nc2cccc(C)c2)ccc1OCC(=O)N1CCOCC1", "inhibition": "0.63% (inactive)"}
{"compound": "COCc1cc(=O)[nH]c(-c2ccc(C(F)(F)F)cc2)n1", "inhibition": "-4.61% (inactive)"}
{"compound": "CCn1c(NC(=O)c2nn(C)cc2Br)nc2ccccc21", "inhibition": "2.02% (inactive)"}
{"compound": "CN=C1C=C/C(=N/N=c2\\ccn(O)cc2C)C=C1C", "inhibition": "3.23% (inactive)"}
{"compound": "COC(=O)[C@@H]1C[C@@]2(O)[C@H](O)[C@H](O)[C@H](O)C[C@H]2N1Cc1ccc(C)s1", "inhibition": "-1.88% (inactive)"}
{"compound": "NC(N)=Nc1nc2ccc(Br)cc2c(=O)[nH]1", "inhibition": "-3.42% (inactive)"}
{"compound": "CCOC(=O)CNC(=O)/C(=C\\c1ccc(F)cc1)NC(=O)c1ccccc1", "inhibition": "0.01% (inactive)"}
{"compound": "CCCn1nc(NS(=O)(=O)c2ccccc2)c2cc3cc(C)ccc3nc21", "inhibition": "0.92% (inactive)"}
{"compound": "S=c1[nH]nc(-c2ccco2)n1/N=C/c1ccc(Br)s1", "inhibition": "49.9% (active)"}
{"compound": "C=CCn1c(-c2ccccc2OCC)n[nH]c1=S", "inhibition": "-7.58% (inactive)"}
{"compound": "Cn1c(CNC(=O)c2ccccc2F)nnc1SCc1ccc(F)cc1", "inhibition": "15.6% (inactive)"}
{"compound": "Cc1ccc(NC(=S)NC(NC(=O)Cc2cccc3ccccc23)C(Cl)(Cl)Cl)cc1", "note": "(stereo not given)", "inhibition": "-28% (inactive)"}
{"compound": "CCN1CCN(C(c2cccnc2)c2cc(Cl)c3cccnc3c2O)CC1", "note": "(stereo not given)", "inhibition": "15.4% (inactive)"}
{"compound": "Cc1ccc(NC(=O)Nc2cc(-c3ccccc3)nn2C)cc1Cl", "inhibition": "1.28% (inactive)"}
{"compound": "C/C(CC(=O)Nc1ccc(C)cc1C)=N\\NC(=O)C(C)C", "inhibition": "-1.71% (inactive)"}
{"compound": "O=C1Nc2cc(Cl)c(Cl)cc2N(O)N1c1ccccc1Cl", "inhibition": "0.39% (inactive)"}
{"compound": "O=C(NC(Cc1c[nH]c2ccccc12)C(=O)O)/C(=C/c1ccco1)NC(=O)c1ccccc1", "note": "(stereo not given)", "inhibition": "1.5% (inactive)"}
{"compound": "O=C(CN1CCN(c2ccc(O)cc2)CC1)Nc1cc(S(=O)(=O)N2CCOCC2)ccc1Cl", "inhibition": "18.9% (inactive)"}
{"compound": "COC(=O)[C@@H]1C[C@@]2(O)[C@@H](O)[C@@H](O)[C@@H](O)C[C@H]2N1Cc1ccc(C)s1", "inhibition": "96% (active)"}
